# Test results as given in article PMC8159961, “Exploring protein hotspots by optimized fragment pharmacophores” (Nature Communications, 2021).
# Unmarked numbers belong to inactive results. The rule behind the calls is not given here.
# Molecular target: thrombin (human, UniProt P00734)
# Assay: primary screen, binary call; higher = more effect of the substance
# Parameters: screenings were carried out in duplicate in one independent experiment
# Details: 200 µM
# Experimental: Protease inhibitory assays were performed in transparent microtiter plates in a final volume of 200 µL with the use of chromogenic substrates. The reaction rates in the absence and in the presence of the inhibitor were measured; screenings were carried out in duplicate in one independent experiment and Ki values were determined in triplicate in two independent experiments.
row,Compound,Thrombin
1,Clc1ccc2nnnn2n1,0
2,COC(=O)c1c(C)nc(C2CC2)[nH]c1=O,0
3,CCc1nccn1CC(=O)O,0
4,Cn1c(N)nc2ccccc21,0
5,c1ccc2c(N3CCNCC3)ccnc2c1,0
6,O=C(CN1CCCC1)c1ccccc1Cl,0
7,Nc1ccc(-c2ccccc2)cc1C(=O)O,0
8,N#Cc1ccc(C(=O)N2CCOCC2)cc1,0
9,CS(=O)(=O)c1ccc(OC(F)(F)F)cc1,0
10,N#CC1CCS(=O)(=O)C1 (stereo not shown),0
11,O=C(CN1CCNCC1)c1ccccc1,0
12,O=C1NC2(CCCC2)Nc2ccccc21,0
13,COc1cccc(NC2=NCCCCC2)c1,0
14,Cc1cc(C)c2c(=O)[nH]n(C)c2n1,0
15,COc1ccccc1CC1CCNCC1.Cl,0
16,Fc1ccc2c(C3CCNCC3)c[nH]c2c1,0
17,CS(=O)(=O)Nc1ccc(C(=O)O)cc1,0
18,c1ccc2oc(C3CCCNC3)nc2c1 (stereo not shown),0
19,O=C(O)C1CCN(c2ncccn2)CC1,1 (active)
20,NCC1(c2ccccc2)CCOCC1,0

row,Compound,Thrombin
1,NC(=O)N1CCC(C(=O)O)CC1,1 (active)
2,O=C(O)CC1CCC(=O)N1 (stereo not shown),0
3,O=C(c1ccncc1)N1CCNCC1,0
4,COc1ccc(C2=CCNCC2)cc1,0
5,CS(=O)(=O)c1ccc(N2CCNCC2)cc1,0
6,O=C(O)c1ccc(CN2CCOCC2)cc1,0
7,C1=C[C@H]2O[C@@H]1c1ccccc12,0
8,CC1(C)OC(=O)c2cc(Br)c(O)cc2O1,0
9,CC1CCc2sc(C(=O)O)cc2C1 (stereo not shown),1 (active)
10,O=c1[nH]c2c(s1)CCC2,0
11,Cc1nc(-c2ccccc2)cs1,0
12,CC1C(=O)NC(=O)N1c1ccc(Cl)cc1 (stereo not shown),0
13,Cn1nc(C(F)(F)F)cc1O,0
14,Fc1ccc(CC2CCCNC2)cc1 (stereo not shown),0
15,Cc1ccc(-c2ccc(O)cc2)cc1,0
16,CCc1ccc(NC2=NCCCS2)cc1,0
17,Cn1c(CO)nc2ccccc21,0
18,Cc1cc(N)no1,0
19,Oc1cnc(-c2ccccc2)nc1,0
20,NC1CCc2ccccc21 (stereo not shown),0
